Source: PubChem BioAssay AID1851 (National Center for Advancing Translational Sciences (NCATS), 2009)
Where “and” joins values, the source holds several entries; their conditions need not be identical. Equal values may be shown once. Out of some 16,000 compounds screened, about 5,800 (36%) were called active. Another 23% or so got no clear call; they are omitted. Calls follow the shape of the dose curve; as a rule, active = well fitted curve in the direction sought with a large enough effect; inconclusive = small, poorly fitted or top-dose-only effect, or effect the other way; inactive = no such curve, though single readings can be large or run the other way. The list shows a part of the results. Where a structure was tested more than once in an assay, its records may differ in their call.

What follows are compounds tested against Cytochrome P450 2C19 (Homo sapiens) (UniProt P33261) (assay: Cytochrome panel assay with activity outcomes). Conditions: recombinant CYP, pro-luciferin dealkylation, luminescence, p450-cyp2c19; series mostly up to 57.1 µM; activity, negative = inhibition: at the top concentration.
Cytochrome P450 2C19 (Homo sapiens), sequence (P33261 whole entry, looked up): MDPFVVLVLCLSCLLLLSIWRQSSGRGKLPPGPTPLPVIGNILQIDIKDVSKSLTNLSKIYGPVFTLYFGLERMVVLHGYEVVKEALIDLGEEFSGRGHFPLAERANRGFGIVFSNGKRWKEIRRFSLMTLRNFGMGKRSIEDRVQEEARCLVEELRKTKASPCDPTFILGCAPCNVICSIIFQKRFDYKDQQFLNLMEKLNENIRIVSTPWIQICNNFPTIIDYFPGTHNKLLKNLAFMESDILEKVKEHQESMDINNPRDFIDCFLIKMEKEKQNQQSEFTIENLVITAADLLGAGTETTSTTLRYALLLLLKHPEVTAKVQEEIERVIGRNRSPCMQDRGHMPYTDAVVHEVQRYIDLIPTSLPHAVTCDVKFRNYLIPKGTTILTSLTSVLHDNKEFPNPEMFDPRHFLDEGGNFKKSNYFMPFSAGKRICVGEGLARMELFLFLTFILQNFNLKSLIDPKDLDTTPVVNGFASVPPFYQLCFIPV
% is scaled to controls: 0 for no effect and ±100 for the full control effect.

SMILES | activity, negative = inhibition | AC50
O=S(=O)(O)c1ccc(N=Nc2ccc3c(S(=O)(=O)O)cccc3c2O)c2ccccc12 | -37.1% [at 11.4 µM] (inactive) | –
CC(C)(CO[C@H]1C[C@H]2CC[C@@]1(C)C2(C)C)[N+](=O)[O-] | 12.6% [at 11.4 µM] (inactive) | –
CN[C@]1(C)[C@H]2CC[C@@H](C2)C1(C)C | -24% [at 25.6 µM] (inactive) | –
N#CCSc1nc2ccc(N3CCCCC3)cc2c(=O)n1Cc1ccccc1 | – | 7.94 µM (active)
CCOc1cc(/C=C2/C(=N)N3C=CSC3=NC2=O)ccc1OCCCOc1ccccc1C | – | 1 µM (active)
CC1=C(C(=O)OCc2ccccc2)C(c2ccc([N+](=O)[O-])cc2)NC(=O)N1CCCCCC(=O)O (stereo not given) | -36% (inactive) | –
Cc1cnc(CNc2ncnc3ccc(-c4ccoc4)cc23)cn1 | -4.33% (inactive) | –
Clc1ccc(CSc2nnc(-c3sccc3-n3cccc3)o2)cc1 | – | 1.12 µM (active)
CCOc1ccc2nc(SCc3ccccc3C#N)sc2c1 | – | 1.26 µM (active)
OC(COCC1COc2ccccc2O1)CN1CCN(c2ccccc2F)CC1 (stereo not given) | – | 28.2 µM (active)
CCCC(=O)NCCc1c2n(c3ccc(OC)cc13)Cc1ccccc1-2 | – | 0.398 µM (active)
Oc1cccc2ccc(SSc3ccc4cccc(O)c4n3)nc12 | – | 3.16 µM (active)
CC(C)C(=O)Cc1ccc2ccccc2n1 | 6.88% [at 11.4 µM] (inactive) | –
CCCCN(C(=S)Nc1ccccc1)C1CCS(=O)(=O)C1 (stereo not given) | -28.8% (inactive) | –
CCCCn1c(NCc2ccccc2NS(=O)(=O)c2ccc(C)cc2)nc2ccccc21 | – | 1.26 µM (active)
COC(=O)C1=C(C)Nc2ncnn2C1c1cccnc1 (stereo not given) | -24.7% (inactive) | –
Cc1cc(NC(=O)c2ccco2)ccc1-n1cnnn1 | – | 17.8 µM (active)
Cc1cc(C)nc(Nc2n[nH]c(COc3cccc4ccccc34)n2)n1 | -11.4% (inactive) | –
COc1ccc(CNC(=O)Cc2csc(Nc3nc(=S)[nH]c4ccccc34)n2)cc1 | – | 2.82 µM (active)
CO[C@@H]1COC(=O)C/C=C\[C@@H](C)COC(=O)[C@H](COCc2ccccc2)NC(=O)C/C=C\[C@H]1C | -16.4% [at 11.4 µM] (inactive) | –
Nc1nc2c(c(=O)[nH]1)CN(CCCN1CCOCC1)CN2 | 24.4% [at 11.4 µM] (inactive) | –
COc1nc(Cl)nc(Cl)c1Cl (tested in a mixture with another compound) | -12.4% [at 11.4 µM] (inactive) | –
CCOc1ccc(Cc2nc(C)c(CC(=O)N3CCOCC3)c(=O)[nH]2)cc1 | -0.806% (inactive) | –

SMILES | activity, negative = inhibition | AC50
COc1cc(/C=C\C(=O)N2CCC=CC2=O)cc(OC)c1OC | -7.75% [at 25.6 µM] (inactive) | –
COC(=O)[C@@]1(Cc2ccc(F)cc2)[C@H]2c3cc(C(=O)N4CCCC4)n(CCc4ccc(OC)c(Br)c4)c3C[C@H]2CN1C(=O)c1ccccc1 | – | 5.01 µM (active)
NCCCCCCNS(=O)(=O)c1cccc2ccccc12 | – | 1 µM (active)
CC(C)Cc1nc(N2CCN(C(=O)c3ccccc3)CC2)c(C#N)c2c1CCC2 | – | 2.51 µM (active)
O=C(O)[C@@H]1[C@@H](C(=O)NCc2ccccn2)[C@@H]2C=C[C@@H]1O2 | 36% [at 11.4 µM] (inactive) | –
O=[N+]([O-])c1ccc(Cl)c(-c2ccc(/C=N/c3c(-c4ccco4)nc4ccccn34)o2)c1 | 8.08% (inactive) | –
Nc1nc(SCC(=O)Nc2ccccc2Sc2ccc(Cl)cc2)n[nH]1 | – | 0.0631 µM (active)
COc1cccc(-c2cc(=O)c3ccccc3o2)c1N | – | 6.31 µM (active)
NC(=O)c1ccc(C2SCC(=O)N2Cc2ccccc2)cc1 (stereo not given) | – | 10 µM (active)
Clc1ccccc1-c1nc(-c2ccncc2)no1 | – | 0.0631 µM (active)
CC(C)(C)NC[C@@H](O)c1ccc(O)c(CO)n1 | 27.5% [at 11.4 µM] (inactive) | –
Cc1ccc(C(CC(N)=O)c2ccco2)cc1 (stereo not given) | – | 14.1 µM (active)
COC(=O)C1=C(C)N=C2SC(C)C(=O)N2C1/C=C/c1ccccc1 (stereo not given) | – | 5.01 µM (active)
COc1ccc(-c2nc3cnc(OC)nc3n(Cc3cccc(OC)c3)c2=O)cc1 | -7.4% (inactive) | –
Nc1cc(=O)[nH]c(SCC(=O)Nc2ccc(S(=O)(=O)N3CCOCC3)cc2)n1 | 25.5% (inactive) | –
N#Cc1cc(-c2ccc(Cl)cc2)cnc1Sc1ccccc1 | – | 4.47 µM (active)
CC(C)CN1CCCC2(CCN(C(=O)c3cc(C(F)(F)F)cc(C(F)(F)F)c3)CC2)C1 | -8.77% (inactive) | –
Cc1cccc(OCCSCc2nc3ccccc3[nH]2)c1 | – | 2.24 µM (active)
O=C(c1csnn1)N1CCC2(CC1)CCN(c1ccccn1)CC2 | -38.4% (inactive) | –
c1cc(CNCCN2CCNCC2)ccn1 | -34.1% [at 11.4 µM] (inactive) | –
O=C(Nc1ccc2c(c1)OCCO2)c1cc2sccc2n1Cc1ccc(F)cc1 | – | 1 µM (active)
CC(C)CN1CC2(CCN(C(=O)c3cccc(F)c3)CC2)C1 | 19.3% (inactive) | –
CCN(CC)CCOC(=O)c1cc(Cl)c(N)cc1OC | 13.8% (inactive) | –

SMILES | activity, negative = inhibition | AC50
CCc1nn(C)c(-c2n[nH]c(=S)n2N)c1Cl | -20.1% (inactive) | –
CCOC(=O)c1sc2nc3c(cc2c1N)COC(C)(CC)C3 (stereo not given) | – | 25.1 µM (active)
Cc1ncc([N+](=O)[O-])n1CC(C)O (stereo not given) | -22.3% (inactive) | –
CC1=CC(C)(C)N(C)C(=O)N1c1ccc(Cl)cc1 | – | 15.8 µM (active)
NC(N)=NC(N)=Nc1ccc(S(N)(=O)=O)cc1 | 28.1% [at 11.4 µM] (inactive) | –
COc1cccc(NC(=O)COC(=O)c2c3c(nc4ccccc24)CCC(C)C3)c1 (stereo not given) | – | 3.98 µM (active)
Cc1nc2cnc(Oc3ccccc3)nc2n(-c2ccccc2)c1=O | -27.5% (inactive) | –
COn1c(SCc2ccc(C)cc2C)nc2ccccc2c1=O | – | 3.55 µM (active)
COC(=O)C1=C(C)C(c2ccc(OC)cc2)NC(=S)N1 (stereo not given) | – | 14.1 µM (active)
O=C1CCCC2=C1C(c1ccc(OS(=O)(=O)c3ccc(Cl)cc3)cc1)C1=C(CCCC1=O)O2 | – | 3.98 µM (active)
CN(N=O)c1ccc(/C=C\c2ccnc3ccccc23)cc1 | 14.4% [at 11.4 µM] (inactive) | –
Cc1cc(Oc2ccccc2)nc(-c2ccccc2)n1 | – | 11.2 µM (active)
Cc1snc(SCC(=O)N/N=C(\N)COc2cccc(C(F)(F)F)c2)c1C#N | – | 4.47 µM (active)
N#Cc1cccc(-c2nc3cnc(N4CCOCC4)nc3n(C3CC3)c2=O)c1 | -17.4% (inactive) | –
C[C@@H]1NCC[C@H](CC(=O)O)[C@H]1CC(=O)O | 4.52% [at 11.4 µM] (inactive) | –
Cc1cccc(C)c1NC(=O)C[N+](C)(C)C | – | inactive and 15.8 µM (active)
CCC(C)NC(=O)C1c2cc(OC)c(OC)cc2C(=O)N(C)C1c1cccs1 (stereo not given) | -15% (inactive) | –
CCc1ccc2[nH]c(O)c(N=Nc3nc(-c4ccccc4)cs3)c2c1 | – | 15.8 µM (active)
O=C(Nc1c[nH]c(=O)[nH]c1=O)Oc1ccccc1 | -12.9% [at 11.4 µM] (inactive) | –
CN1CCCC[C@@H]1CCN1CCCCC1 | 26.3% [at 11.4 µM] (inactive) | –
COc1ccccc1CNC(=O)C/C(C)=N/NC(=O)Cc1ccccc1 | -3.74% (inactive) | –
COC(=O)C/C=C\[C@@H](C)[C@@H]1C=C[C@H](OC(C)=O)[C@H](COC(C)=O)O1 | 16.3% [at 11.4 µM] (inactive) | –
COc1cccc(-c2ccc3ncnc(NCCc4c[nH]c5ccc(OC)cc45)c3c2)c1 | – | 3.16 µM (active)

SMILES | activity, negative = inhibition | AC50
CC(C)NC(=O)N1CCC2(CC1)CCN(C(=O)c1cc(C(F)(F)F)cc(C(F)(F)F)c1)CC2 | 40.4% (inactive) | –
Cc1noc(C)c1C(=O)N1CCC[C@@]2(CCN(C(=O)Nc3cccc(F)c3)C2)C1 | 5.9% (inactive) | –
Oc1ccc2ccccc2c1CN(Cc1c(O)ccc2ccccc12)C1CCCCC1 | – | 1 µM (active)
CS(=O)(=O)N1CCC[C@@]2(CCN(c3ccccc3)C2)C1 | – | 3.16 µM (active)
Cc1ccc(NC(=O)Nc2ncccc2C)cc1 | – | 15.8 µM (active)
COc1ccc(-c2cc(C(=O)Nc3nc4c(C)cccc4s3)c3ccccc3n2)cc1OC | – | 2.51 µM (active)
C=CC[C@@H]1C=C[C@H](O/N=C(\C)CCN2CCCCc3nc(C)c(C)cc32)[C@H](CO)O1 | 21.2% [at 11.4 µM] (inactive) | –
OC[C@@H]1O[C@@H](n2cnc3c(NC4CCCC4)ncnc32)[C@@H](O)[C@H]1O | -9.07% (inactive) | –
COc1ccc2[nH]cc(CCNc3ncnc4ccc(-c5ccccc5C#N)cc34)c2c1 | – | 2 µM (active)
O=C1NCCN1Cc1ccccc1F | – | 20 µM (active)
CN(C)Cc1ccccc1-c1nc(N2CCOCC2)c2ccccc2n1 | 30.7% (inactive) | –
COc1cccc(Cn2c(=O)c(-c3ccccc3)nc3cnc(N4CCN(C)CC4)nc32)c1 | -13.9% (inactive) | –
CN(C(=O)C(Cl)Cl)c1ccc(OC(=O)c2ccco2)cc1 | -12.6% [at 25.6 µM] (inactive) | –
Cc1ccc(N2CC(C(=O)Nc3cc(C)on3)CC2=O)cc1 (stereo not given) | – | 5.62 µM (active)
O=C(O)c1cccnc1Nc1cccc(C(F)(F)F)c1 | 12.3% [at 25.6 µM] (inactive) | –
COCC(=O)N1CCC2(CC1)CN(c1ccccn1)C2 | 25.7% (inactive) | –
O=c1cc(CF)[nH]c(=S)[nH]1 | 16.1% [at 11.4 µM] (inactive) | –
O=C(c1cc(C(F)(F)F)cc(C(F)(F)F)c1)N1CCC[C@@]2(CCN(c3ccncc3)C2)C1 | – | inactive
O=S(=O)(O)[C@@H](c1ccccc1)[C@@H](O)c1ccccc1 | 3.73% [at 11.4 µM] (inactive) | –
CC[C@H]1CC[C@H]2[C@@H]3CC=C4C[C@H](OC(C)=O)[C@@H](N)C[C@@]4(C)[C@H]3CC[C@@]12C | 22.6% [at 11.4 µM] (inactive) | –
Cc1ccccc1-c1cc(C(=O)Nc2nc3c(s2)CCCC3)c2ccccc2n1 | – | 4.47 µM (active)
